HSF-1 act = increases HSF-1 driven luciferase reporter signal; NIH3T3-HGL HSF-1 luciferase reporter, MG132, 8 h; 100% = twice DMSO control signal; activation, % at 9 µM; actives 1.7% (n = 300,000);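 active = mean replicate activation of at least 50% with a set share of replicates each reaching 50%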;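 also: 0% = median of the neutral control wells and 100% = twice that signal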
esBAF inh = blocks esBAF chromatin remodeling in mouse ES cells | Bmi1-luciferase knock-in reporter, 24 h; 100% = twice the neutral-well signal | reporter increase, % at 12.5 µM | actives 2% (n = 350,000) | AID 602393; in the data active = activation above about 40%;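 also: 0% = median of the plate's neutral control wells and 100% = double that signal; a rise in the Bmi1 reporter signal indicates esBAF inhibition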
Vif imaging = inhibitors of HIV Vif | HEK293T cells, Vif self-association by quenched fluorescence, imaging, 24 h | inhibition, % at 7.49 µM | actives 0.35% (n = 340,000); in the data active = inhibition above about 50%, passing the limit was not always enough
HSF1 inhib = HSF1 inhibition; NIH3T3-HGL HSE-luciferase, MG132-induced, luminescence 8 h; stronger effect = lower value; activity change, negative = inhibition, % at 7.5 µM (by protocol); actives 0.77% (n = 300,000); AID 2098;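 active = more than half of replicate wells show activity change below -50%, luminescence cut by over half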;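 also: luciferase reports HSF-1 transcriptional activity via heat shock element; 0% = median of DMSO wells and -100% = zero luminescence signal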
Active calls of the source: *; ? = inconclusive; . = no result shown. Only some compounds are listed: those with a hit (about 3.4% of all), similar ones and a draw of the others.

SMILES	HSF-1 act	esBAF inh	Vif imaging	HSF1 inhib
O=C(CC1C(=O)N(Cc2ccccc2)C(=S)N1CCN1CCOCC1)Nc1ccc(F)cc1 (configuration not stated)	61*	.	-9	20
CO[C@@H]1CN(C)C(=O)c2cc(NC(=O)C3CC3)ccc2OC[C@H](C)N(C(=O)c2cnccn2)C[C@H]1C	.	-6	.	.
O=C(NCC(=O)N1CCN(c2ccccc2O)CC1)c1ccc(Br)o1	-62	11	3	-52*
O=C(Nc1cccc(NC(=O)c2ccco2)c1)c1ccccc1	4	11	8	-6
Cc1ccc2c(c1)c1cccc3c1n2CCN3CCC(N)=O	-4	75*	-9	-6
CCOc1ccc2nc(NC(=O)c3cnccn3)sc2c1	99*	49*	-1	47
CCC(=O)N1C[C@@H](O)COC[C@@H]2O[C@@H](CC(=O)NCc3cc(F)cc(F)c3)CC[C@H]21	.	-2	.	.
Cc1cc(NC2CCCC2)n2nc(C)c(-c3ccccc3)c2n1	52*	?	-6	9
CO[C@@H]1CN(C)C(=O)c2cc(NC(=O)Nc3c(C)noc3C)ccc2OC[C@@H](C)N(C)C[C@H]1C	.	-1	.	.
CN1C(=O)c2cc(NC(=O)Nc3cccc(Cl)c3)ccc2OC[C@@H]2O[C@H](CC(=O)NCCc3ccncc3)CC[C@@H]21	.	-5	.	.
CC(=O)N/C(N)=N/c1nc2cc([N+](=O)[O-])ccc2o1	72*	.	-5	23
O=C(c1cc2cc(Cl)ccc2oc1=O)N1CCOCC1	-4	-13	-4	-6
COc1ccccc1CNC(=O)c1ccc(Cl)c(NC2=NC3CS(=O)(=O)CC3S2)c1 (configuration not stated)	-16	-1	60*	-7
O=C(NC(=S)Nc1ccccc1Cl)c1ccco1	34	58*	1	10
CCC1(c2ccc(Cl)cc2)NC(=S)N(c2ccccc2)N1 (configuration not stated)	70*	11	-10	56
CO[C@@H]1CN(C)C(=O)c2cc(NC(=O)NC3CCCCC3)ccc2OC[C@H](C)N(C)C[C@H]1C	.	1	.	.
COCCNc1c([N+](=O)[O-])c(=O)n(-c2ccccc2)c2ccccc12	69*	.	2	21
O=C(NCCc1ccccc1)c1ccccc1C(=O)NCCc1ccccc1	25	23	30	11
COc1ccc(-c2noc(-c3ccc(Cl)cc3[N+](=O)[O-])n2)cc1OC	53*	.	-2	25
CCN(CC)c1ccc(/C=N/NC(=S)NCc2ccc(OC)cc2)cc1	53*	.	1	22
CC(C)(C)NC(=O)c1c(F)c(F)c(F)c(F)c1F	-79	.	1	-72*
Cc1ccc(/C=C2\SC(=S)N(CCCC(=O)Nc3cccnc3)C2=O)cc1	-70	.	2	-60*
O=C(/C=C\Nc1ccccn1)c1ccccc1	22	-48	28	-2
O=C(NCCCN1CCOCC1)[C@H]1N[C@H]2c3ccc(C4=CCCCC4)c(=O)n3C[C@H]2[C@@H]1CO	.	-7	.	.
Cc1cccc(S(=O)(=O)N(C)C[C@H]2OCc3cn(nn3)CCCC(=O)N([C@@H](C)CO)C[C@H]2C)c1	.	0	.	.
SMILES	HSF-1 act	esBAF inh	Vif imaging	HSF1 inhib
O=c1/c(=C\c2cccn2-c2ccccc2)sc2nc3ccccc3n12	.	6	.	.
Cc1ccc(Nc2nc(-c3cccnc3)cs2)cc1C	38	37	-12	53
Cc1ccc(C2=Nc3ccccc3N=C(C(Cl)Cl)C2)cc1	93*	-18	-7	47
COC(=O)C[C@@H]1CC[C@@H]2[C@@H](COc3ccc(NC(=O)Nc4cc(C)cc(C)c4)cc3C(=O)N2C)O1	.	-3	.	.
Cc1cc(C)n(-c2nnc(NC34CC5CC(CC(C5)C3)C4)nn2)n1	2	58*	-1	2
O=C(O)C1CCCCC1C(=O)Nc1cccc(C(=O)N2CCCCC2)c1 (configuration not stated)	-65	-7	5	-56*
CCOc1ccc(-c2noc(-c3ccncc3)n2)cc1OCC	4	11	0	1
O=C(Nc1ccc(S(=O)(=O)N2CCOCC2)cc1)c1ccc([N+](=O)[O-])o1	123*	18	-3	105
O=C(COc1ccc(Cl)cc1Cl)NC(=O)NC1CCCC1	.	48*	4	.
C[C@@H]1CN([C@H](C)CO)S(=O)(=O)c2ccc(C#C[C@@H](C)O)cc2O[C@@H]1CN(C)C(=O)C1CC1	.	-8	.	.
COC(=O)c1c(C)[nH]c(C(=O)/C=C/c2ccc(C)cc2)c1C	16	.	-5	4
COc1ccc(C(=O)NCC2OCCc3ccccc32)c(O)c1 (configuration not stated)	25	67*	15	17
C[C@H]1CN([C@@H](C)CO)C(=O)c2cc(NC(=O)Cn3cnnn3)ccc2O[C@H]1CN(C)Cc1ccccc1	.	0	.	.
CN1CCN(C(=O)C[C@@H]2C[C@H]3c4cc(NC(=O)Nc5ccc(C(F)(F)F)cc5)ccc4O[C@H]3[C@H](CO)O2)CC1	.	-1	.	.
Cc1nnc(NC(=O)Cn2nc(C)c3ccccc3c2=O)s1	9	3	70*	1
Cc1cc(C)n2c(Nc3ccc4c(c3)OCCO4)c(-c3ccc(C)o3)nc2n1	33	83*	-13	19
COc1ccc(/C=C/C(=O)Nc2ccccc2C(=O)O)cc1OC	-59	-55	6	-56*
CC(=O)Oc1cc(O)c2c(=O)c(OC(C)=O)c(-c3ccc(OC(C)=O)c(OC(C)=O)c3)oc2c1	-16	43*	-14	-18
C[C@@H]1CN([C@@H](C)CO)C(=O)c2cc(C#CC3CCCC3)cnc2O[C@H]1CN(C)C(=O)Cc1ccccn1	.	2	.	.
CN(C)c1ccc(NC(=O)c2ccc(N3CCOCC3)nc2)cc1	6	51*	5	11
COc1cccc(/C=N/NC(=O)c2c(-c3ccccc3)noc2C)c1	15	2	0	20
COc1ccc(NC(=O)Nc2cccc3c2O[C@@H](CN(C)C(=O)Nc2ccc(F)cc2)[C@H](C)CN([C@@H](C)CO)C3=O)cc1	.	-5	.	.
CC1CCCCC1NC(=O)/C=C/c1nc2ccccc2s1 (configuration not stated)	36	.	10	19
C[C@@H]1CCCCO[C@@H](CN(C)CC2CCCCC2)[C@@H](C)CN([C@@H](C)CO)C(=O)c2cc(NS(=O)(=O)c3ccccc3)ccc2O1	.	2	.	.
CCOC(=O)Nc1ccc2c3c(cccc13)-c1ccccc1-2	.	46*	22	.
CSc1ccc(C2NN=C(c3ccccc3)S2)cc1 (configuration not stated)	-27	.	0	-28
COc1ccc(-c2cc3ccc(OCC(=O)NCC4CCC(C(=O)O)CC4)cc3oc2=O)cc1 (configuration not stated)	38	9	3	22
Brc1ccc(-c2csc(N3CCOCC3)n2)cc1	36	.	-7	12
COc1ccc(NC(=O)N(C)C[C@H]2Oc3ccc(NS(=O)(=O)c4ccc(OC)cc4)cc3C(=O)N([C@@H](C)CO)C[C@@H]2C)cc1	.	-5	.	.

High-throughput results (PubChem BioAssay)
